Reference: PubChem BioAssay (NCATS)
Results filed as inconclusive are left out. Calls of active or inactive are those of the source. Calls come from the whole dose curve; as a rule, active = well fitted curve in the direction sought with a large enough effect; inconclusive = small, poorly fitted or top-dose-only effect, or another doubt; inactive = no such curve, though single readings can be large; an effect the other way counts as inactive or inconclusive.

Columns and labels:
[1] = qHTS of pediatric cancer cell lines to identify multiple opportunities for drug repurposing: Primary screen for Saos-2 cells (AID 1347097); details: Saos-2 viability, CellTiter-Glo ATP luminescence, 48 h; series mostly up to 46 µM; note: nearly all actives have a fitted effect of over 40% in size
Summary of the method: (§1)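 Quantitative HTS format: each compound titrated (MIPE 11 points from 0.78 nM, NPC 8 points from 0.59 nM) onto cells plated 5 hours earlier. After 48 h at 37 degrees C, CellTiter-Glo luminescence was recorded.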

[2] = qHTS of pediatric cancer cell lines to identify multiple opportunities for drug repurposing: Primary screen for Rh18 cells (AID 1347102); details: Rh18 rhabdomyosarcoma viability, CellTiter-Glo luminescence, 48 h; series mostly up to 46 µM; note: nearly all actives have a fitted effect of over 65% in size
Summary of the method: (§2)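 Viability after 48 h compound treatment at 37C, 500-1,000 cells/well, read as ATP luminescence with CellTiter-Glo. Primary screens used 11-point (MIPE, 0.78 nM-46 µM) or 8-point (NPC, 0.59 nM-46 µM) final concentrations; follow-up screens used 11-point dilutions.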

[3] = qHTS of pediatric cancer cell lines to identify multiple opportunities for drug repurposing: Primary screen for MG 63 (6-TG R) cells (AID 1347105); details: MG 63 (6-TG R) viability, CellTiter-Glo, 48 h; series mostly up to 46 µM; note: nearly all actives have a fitted effect of over 50% in size
Summary of the method: as §1

[4] = qHTS of pediatric cancer cell lines to identify multiple opportunities for drug repurposing: Primary screen for SK-N-SH cells (AID 1347098); details: SK-N-SH viability, CellTiter-Glo luminescence, 48 h; series mostly up to 57 µM; note: nearly all actives have a fitted effect of over 65% in size
Summary of the method: (§3)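 Cells (500-1,000/well) rested 5 h, then received compounds for 48 h; metabolically active cells were measured by CellTiter-Glo luminescence. Final concentrations spanned up to 46 µM (MIPE, 11-point) or 0.59 nM-46 µM (NPC, 8-point) in primary screens, 11-point in follow-ups.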

[5] = qHTS of pediatric cancer cell lines to identify multiple opportunities for drug repurposing: Primary screen for NB1643 cells (AID 1347099); details: NB1643 neuroblastoma viability, CellTiter-Glo luminescence, 48 h; series mostly up to 46 µM; note: nearly all actives have a fitted effect of over 50% in size
Summary of the method: as §1

[6] = qHTS of pediatric cancer cell lines to identify multiple opportunities for drug repurposing: Primary screen for LAN-5 cells (AID 1347100); details: LAN-5 neuroblastoma viability, CellTiter-Glo luminescence, 48 h; series mostly up to 46 µM
Summary of the method: as §2

[7] = qHTS of pediatric cancer cell lines to identify multiple opportunities for drug repurposing: Primary screen for BT-12 cells (AID 1347101); details: BT-12 viability, CellTiter-Glo luminescence, 48 h; series mostly up to 57.3 µM; note: nearly all actives have a fitted effect of over 25% in size
Summary of the method: as §3

[8] = qHTS of pediatric cancer cell lines to identify multiple opportunities for drug repurposing: Primary screen for OHS-50 cells (AID 1347103); details: OHS-50 osteosarcoma viability, CellTiter-Glo luminescence, 48 h; series mostly up to 57.3 µM; note: nearly all actives have a fitted effect of over 40% in size
Summary of the method: as §3

[9] = qHTS of pediatric cancer cell lines to identify multiple opportunities for drug repurposing: Primary screen for RD cells (AID 1347104); details: RD rhabdomyosarcoma viability, CellTiter-Glo luminescence, 48 h; series mostly up to 46 µM; note: nearly all actives have a fitted effect of over 55% in size
Summary of the method: as §1
Potency is the fitted concentration of half-maximal effect.

For CCC(=C(c1ccccc1)c1ccc(OCCN(C)C)cc1)c1ccccc1, the Potency [1] was 18700 nM (active), the Potency [2] was “inactive” and the Potency [3] was “inactive”.
For CC1=C(CO)C(=O)O[C@@H]([C@@H](C)[C@H]2CC[C@H]3[C@@H]4C[C@H]5O[C@]56[C@@H](O)C=CC(=O)[C@]6(C)[C@@H]4CC[C@]23C)C1, the Potency [4] was 3410 nM (active), the Potency [5] was 132 nM (active) and the Potency [6] was 187 nM (active). For the same compound, the Potency [7] was 769 nM (active), the Potency [2] was 2640 nM (active) and the Potency [8] was 4850 nM (active). For the same compound, the Potency [9] was 418 nM (active) and the Potency [3] was 743 nM (active).
In the case of COc1ccc(C=Cc2cc(OC)c(OC)c(OC)c2)cc1O, the Potency [1] is reported as 935 nM (active), the Potency [6] is reported as 1 nM (active) and the Potency [9] is reported as “inactive”. The Potency [3] was “inactive”.
With CC(=O)Nc1sc2c(c1-c1nc3ccccc3s1)CNC2 the Potency [4] was 1210 nM (active), the Potency [6] was 10500 nM (active) and the Potency [3] was “inactive”.
With COc1cc2c(Nc3ccc(NC(=O)c4ccccc4)cc3)ncnc2cc1OCCCN1CCOCC1 the Potency [5] was 26400 nM (active), the Potency [6] was 743 nM (active) and the Potency [8] was 27300 nM (active). The Potency [9] was 33200 nM (active).
